This is part of a sample that, as a whole, favours compounds with a hit. Of some 83,000 tested, about 20% had one in any assay.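 Values shown are percent growth following 48 h exposure of cells in 96-well plates to a single concentration of compound; below 10 was considered active.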 Unmarked numbers belong to inactive results. Activity calls are given as the source filed them.
Assays:
Assay in all cases: NCI-60 one-dose screen, 48 h (100 = growth as untreated, 0 = no growth, -100 = all killed)
NCI-H460 lung = conditions: 10 µM unless noted
A549/ATCC NSCLC = conditions: 10 µM unless noted
786-0 renal = conditions: 10 µM unless noted
COLO 205 colon = conditions: 10 µM
K-562 leukemia = conditions: 10 µM unless noted
MALME-3M melanoma = conditions: 10 µM unless noted
RXF 393 renal = conditions: 10 µM unless noted
SF-295 CNS = conditions: 10 µM unless noted
UACC-257 melanoma = conditions: 10 µM unless noted
SK-MEL-5 melanoma = conditions: 10 µM unless noted
LOX IMVI melanoma = conditions: 10 µM unless noted
SK-MEL-2 melanoma = conditions: 10 µM unless noted
UO-31 renal = conditions: 10 µM unless noted
CAKI-1 renal = conditions: 10 µM unless noted
A498 renal = conditions: 10 µM unless noted
HL-60(TB) leukemia = conditions: 10 µM unless noted
MOLT-4 leukemia = conditions: 10 µM
OVCAR-3 ovarian = conditions: 10 µM unless noted
SW-620 colon = conditions: 10 µM unless noted
OVCAR-4 ovarian = conditions: 10 µM unless noted

Row | SMILES | growth (NCI-H460 lung) | growth (A549/ATCC NSCLC) | growth (786-0 renal) | growth (COLO 205 colon) | growth (K-562 leukemia) | growth (MALME-3M melanoma) | growth (RXF 393 renal) | growth (SF-295 CNS) | growth (UACC-257 melanoma) | growth (SK-MEL-5 melanoma) | growth (LOX IMVI melanoma) | growth (SK-MEL-2 melanoma) | growth (UO-31 renal) | growth (CAKI-1 renal) | growth (A498 renal) | growth (HL-60(TB) leukemia) | growth (MOLT-4 leukemia) | growth (OVCAR-3 ovarian) | growth (SW-620 colon) | growth (OVCAR-4 ovarian)
1 | CCOc1c(Cl)cc(CNC(C)C(O)c2ccccc2)cc1OC (stereo not drawn) | 75.1% | 29.3% | 89.1% | 95% | 13.9% | 46.9% | 67% | 48.4% | 51.4% | 82.7% | 57.1% | 72.7% | 92.6% | 87.9% | 32.9% | 20.5% | 41.9% | 67.4% | 43.4% | 
2 | NC(=O)C(Br)CBr (stereo not drawn) | 4.13% (active) | 4.34% (active) |  | -83.4% (active) | -50.1% (active) |  |  | 81.1% | -83.5% (active) | 55.6% | 3.13% (active) | -85.3% (active) | -51.8% (active) |  | 103% | -23.2% (active) | -62.1% (active) | -85.1% (active) | -59.3% (active) | -100% (active)
3 | CCC[CH2][Sn]([CH2]CCC)([CH2]CCC)[O]C(=O)c1ccc(Cl)cc1Cl | -78% (active) | -79.9% (active) | -91.7% (active) | -68.8% (active) | -38.2% (active) | -76.8% (active) | -88.5% (active) | -89.9% (active) | -94.8% (active) | -96.1% (active) | -70.3% (active) | -73.6% (active) | -86.9% (active) | -92.6% (active) | -85.3% (active) | -32.7% (active) | -16.6% (active) | -98.3% (active) | -71.7% (active) | -67.7% (active)
4 | O=C(CCc1ccco1)NC1CCN(CC2(c3ccc(Cl)cc3)CCC2)CC1 | 3.79% (active) | 8.74% (active) | 20.4% | -30% (active) | 3.19% (active) | -17.9% (active) | 28.4% | -46.5% (active) | -4.36% (active) | -9.97% (active) |  | -24.3% (active) | 10.7% | 5.62% (active) | -15% (active) | -42.7% (active) | -11.7% (active) | 13.9% | 14.7% | 

From PubChem BioAssay (NCI)
